In PubChem BioAssay AID1224921 (Broad Institute, 2016):
About 350 (25%) of roughly 1,400 compounds were called active. Not shown: some 2% with an inconclusive outcome. The rule behind the calls is not given here. A selection follows. Measured potencies and affinities stand elsewhere.

assay: inhibitors of Clostridioides difficile proliferation – 4-point retest, confirmation (AID 1224921); conditions: Clostridioides difficile clinical isolate growth, OD600, 24 h, active compounds read low; at 30 µM unless noted;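 note: plate controls were DMSO wells for no effect and levofloxacin 16 µg/mL wells for full effect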

Max activity, inactive:
C[C@@H]1CN([C@@H](C)CO)C(=O)c2cc(Br)cnc2O[C@H]1CN(C)C(=O)c1ccccc1 9.74%, Cc1noc(C)c1NC(=O)N[C@H]1CC[C@@H](CC(=O)Nc2ccc(-c3ccccc3)cc2)O[C@H]1CO 12.6%, COc1ccc(NC(=O)Nc2ccc3c(c2)C(=O)N([C@@H](C)CO)C[C@@H](C)[C@H](CN(C)Cc2ccccc2)OCCCC[C@@H](C)O3)cc1 30.9%, CCCC(=O)Nc1ccc2c(c1)C(=O)N(C)C[C@H](OC)[C@@H](C)CN(Cc1ccccc1)[C@H](C)CO2 15.3%, O=C(C[C@@H]1C=C[C@@H](NC(=O)CC2CC2)[C@H](CO)O1)NCc1ccc(-c2ccccc2)cc1 -9.84% [at 0.5 µM], CO[C@H]1CN(C)C(=O)c2cc(NC(C)=O)ccc2OC[C@H](C)N(CCc2ccccc2)C[C@H]1C 19.8%, CCCN1C[C@H](C)[C@H](OC)CN(C)C(=O)c2cc(NC(=O)c3cccc(F)c3)ccc2OC[C@@H]1C -11.7% [at 1.95 µM], C=CCOC(=O)[C@H]1[C@@H]2C(=O)O[C@@H](c3ccccc3)[C@@H](c3ccccc3)N2[C@@H](c2ccc(OCCOC(=O)[C@@H]3C[C@@H]4C(=O)N[C@@H](CC(C)C)C(=O)N4[C@@H]3c3cccc(OCCO)c3)cc2)[C@]12C(=O)Nc1ccccc12 24.6%, COc1ccc(-c2ccc([C@H]3[C@@H](C#N)N(C(=O)C4CC4)[C@H]3CO)cc2)cc1 32.9%, C[C@@H]1CN([C@H](C)CO)C(=O)Cc2cc(NC(=O)c3ccncc3)ccc2O[C@@H]1CN(C)Cc1ccc(-c2ccccc2)cc1 47.8% [at 35 µM], CO[C@H]1CN(C)C(=O)c2ccc(NS(C)(=O)=O)cc2OC[C@@H](C)N(Cc2ccccn2)C[C@H]1C -14.3% [at 8 µM], COCC(=O)Nc1ccc2c(c1)OC[C@@H](C)N(C(=O)c1ccccc1F)C[C@H](C)[C@H](OC)CN(C)C2=O 7.88%, C[C@@H]1CN([C@H](C)CO)S(=O)(=O)c2ccc(C#CCN(C)C)cc2O[C@H]1CN(C)C(=O)c1ccccc1F 18%, CCCN1C[C@@H](C)[C@@H](OC)CN(C)C(=O)c2cc(NC(=O)c3cccc(F)c3)ccc2OC[C@@H]1C -11.8%, CCCN1C[C@H](C)[C@@H](OC)CN(C)C(=O)c2ccc(NC(=O)CC)cc2OC[C@H]1C 5.45% [at 1.95 µM], COCC(=O)N1C[C@H](C)[C@@H](OC)CN(C)C(=O)c2cc(NC(=O)NC(C)C)ccc2OC[C@@H]1C 23.4%, C[C@H](CO)N1C[C@H](C)[C@H](CN(C)S(=O)(=O)c2cccc(F)c2)Oc2ncc(C#CCN(C)C)cc2C1=O 8.03%, O=C(C[C@H]1C[C@@H]2c3cc(NC(=O)C4CCC4)ccc3O[C@@H]2[C@@H](CO)O1)NCc1ccc(Cl)cc1 -16.5% [at 0.5 µM], C[C@@H]1CN([C@H](C)CO)C(=O)c2cccc(NC(=O)c3ccncc3)c2O[C@H]1CN(C)Cc1ccc(-c2ccccc2)cc1 36.1% [at 8 µM], C[C@@H]1CN([C@@H](C)CO)C(=O)Cc2cc(NC(=O)c3ccncc3)ccc2O[C@H]1CN(C)Cc1ccc(-c2ccccc2)cc1 25.3% [at 8 µM], C[C@H]1CN([C@@H](C)CO)C(=O)c2cccc(NS(C)(=O)=O)c2O[C@@H]1CN(C)Cc1ccccc1 -11.4% [at 0.5 µM], Cc1cc(C(=O)Nc2cccc3c2O[C@H](CN(C)Cc2ccc(Oc4ccccc4)cc2)[C@@H](C)CN([C@H](C)CO)C3=O)n(C)n1 41%, C[C@@H]1CN([C@@H](C)CO)C(=O)c2cccc(NC(=O)c3ccncc3)c2O[C@H]1CN(C)Cc1ccc(-c2ccccc2)cc1 13.2% [at 8 µM], C[C@@H]1CN([C@H](C)CO)C(=O)c2cccc(NC(=O)c3ccncc3)c2O[C@H]1CN(C)Cc1ccc(Cl)c(Cl)c1 16.6%, CO[C@H]1CN(C)C(=O)c2cc(NC(=O)Nc3cccc(F)c3)ccc2OC[C@@H](C)N(C)C[C@@H]1C -17.5%, CO[C@@H]1CN(C)C(=O)c2cc(NS(=O)(=O)c3ccccc3C)ccc2OC[C@@H](C)N(C)C[C@H]1C -6.93% [at 1.95 µM], CCC(=O)N[C@H]1CC[C@H](CC(=O)NCCN2CCCCC2)O[C@@H]1CO 25.2%, Cc1ccccc1-c1ccc2c(c1)O[C@H](CN(C)Cc1ccncc1)[C@H](C)CN([C@@H](C)CO)S2(=O)=O 25.3%, O=C(C[C@@H]1CC[C@@H]2[C@H](COC[C@@H](O)CN2S(=O)(=O)c2ccccc2)O1)NCc1ccc(-c2ccccc2)cc1 25.5%, O=C(C[C@H]1CC[C@H]2[C@@H](COC[C@H](O)CN2S(=O)(=O)c2ccccc2)O1)NCc1ccc(-c2ccccc2)cc1 41.2%, CC(C)CC#Cc1ccc2c(c1)O[C@@H](CN(C)Cc1cccnc1)[C@H](C)CN([C@H](C)CO)S2(=O)=O 41.5% [at 8 µM], CC(C)CC#Cc1ccc2c(c1)O[C@H](CN(C)Cc1ccccc1F)[C@H](C)CN([C@@H](C)CO)S2(=O)=O 23.7% [at 8 µM], CO[C@@H]1CN(C)C(=O)c2ccc(NC(=O)c3ccccn3)cc2OC[C@@H](C)N(C(=O)C2CCC2)C[C@H]1C -10.9% [at 23.5 µM], CC(C)C(=O)Nc1ccc2c(c1)C(=O)N(C)[C@H]1CC[C@@H](CC(=O)NCc3ccccc3F)O[C@H]1CO2 -11.1% [at 1.95 µM], C[C@@H]1CN([C@@H](C)CO)S(=O)(=O)c2ccc(C#CC3CCCC3)cc2O[C@H]1CN(C)Cc1cccnc1 15.4%, O=C(N[C@@H]1C=C[C@@H](CC(=O)N2CCc3ccccc3C2)O[C@@H]1CO)C1CC1 15.1%, CC(C)CC#Cc1ccc2c(c1)O[C@H](CN(C)Cc1ccc3c(c1)OCO3)[C@H](C)CN([C@@H](C)CO)S2(=O)=O 27.5%, O=C(C[C@H]1C[C@@H]2c3cc(NC(=O)Nc4ccc(C(F)(F)F)cc4)ccc3O[C@@H]2[C@H](CO)O1)NCc1ccc(Cl)cc1 21.4%, CCCC(=O)Nc1ccc2c(c1)OC[C@H](C)N(CCc1ccccc1)C[C@H](C)[C@@H](OC)CN(C)C2=O 22%, C[C@H]1CN([C@@H](C)CO)C(=O)c2cccc(NC(=O)c3ccc(-c4nccs4)cc3)c2O[C@@H]1CN(C)C(=O)Nc1ccc(C(F)(F)F)cc1 20.3% [at 8 µM], COc1ccccc1CNC(=O)C[C@H]1C[C@@H]2c3cc(NC(=O)NC4CCCC4)ccc3O[C@@H]2[C@H](CO)O1 -8.77% [at 2.1 µM], C[C@@H]1CN([C@H](C)CO)C(=O)c2c(c3ccccc3n2C)-c2ccccc2CO[C@@H]1CN(C)Cc1ccncc1 24.2% [at 35 µM], CCC(CO)Oc1cc(NCc2ccccc2)c2ncn(C(C)C)c2c1 (configuration not stated) -5.47% [at 8 µM], CCS(=O)(=O)Nc1ccc2c(c1)C(=O)N(C)C[C@H](OC)[C@H](C)CN(CC1CCCC1)[C@@H](C)CO2 11.3%, CC(C)=CCN(C(=O)C#Cc1ccccc1)[C@H](CO)c1ccccc1 14.2% [at 1.95 µM], C[C@H](CO)N1C[C@H](C)[C@H](CN(C)Cc2ccc(C(F)(F)F)cc2)OCCCC[C@H](C)Oc2ccc(NS(C)(=O)=O)cc2C1=O 5.77% [at 1.95 µM], CCCC#Cc1ccc2c(c1)O[C@@H](CN(C)Cc1ccncc1)[C@H](C)CN([C@@H](C)CO)S2(=O)=O -9.09% [at 1.95 µM], CO[C@@H]1CN(C)C(=O)c2ccc(NC(=O)c3nc4ccccc4s3)cc2OC[C@H](C)N(Cc2cccnc2)C[C@H]1C 25.4%, CCCC(O)C#Cc1cnc2c(c1)C(=O)N([C@H](C)CO)C[C@H](C)[C@H](CN(C)Cc1ccncc1)O2 (some centres not stated) 12%, C[C@H](CO)N1C[C@H](C)[C@H](CN(C)C(=O)c2cccc(F)c2)Oc2ncc(C3=CCCCC3)cc2C1=O -6.68% [at 8 µM], C[C@@H]1CN([C@H](C)CO)C(=O)c2c(c3ccccc3n2C)-c2ccccc2CO[C@@H]1CN(C)S(=O)(=O)CC(F)(F)F 28.3%, Cc1ccccc1S(=O)(=O)NCC[C@@H]1CC[C@@H](NC(=O)Nc2cccc(Cl)c2)[C@@H](CO)O1 23.9%, C[C@H]1CN([C@@H](C)CO)C(=O)Cc2cc(NS(C)(=O)=O)ccc2O[C@@H]1CN(C)Cc1ccccc1 11.3%, COCC(=O)Nc1ccc2c(c1)OC[C@@H](C)N(Cc1cncnc1)C[C@H](C)[C@@H](OC)CN(C)C2=O -8.05% [at 1.95 µM], C[C@H](CO)N1C[C@H](C)[C@H](CN(C)S(=O)(=O)c2ccsc2)OCc2ccccc2-c2ccccc2C1=O -12.1% [at 0.5 µM], C[C@H](O)C#Cc1ccc2c(c1)O[C@H](CN(C)CC1CCCCC1)[C@H](C)CN([C@H](C)CO)S2(=O)=O 20.7%, C[C@H]1CN([C@@H](C)CO)C(=O)c2cc(NC(=O)Cc3ccccc3)ccc2O[C@@H]1CN(C)C(=O)Nc1ccccc1 -13.4% [at 0.5 µM]
